# Laboratory results: PubChem BioAssay (NCI)
# The panel holds about 83,000 compounds, 20% with a hit somewhere; the sample as a whole holds those more often.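 Assay: single dose, 48 h. Readout: percent growth (0 = no net growth; negative = cell death). Active: <10.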 A number with no mark means an inactive call. Activity calls are given as the source filed them.
# Columns and labels:
# Test in all cases: NCI-60 one-dose screen, 48 h (100 = growth as untreated, 0 = no growth, -100 = all killed)
# Settings in all cases: 10 µM
# DU-145 prostate = system: DU-145 prostate
# K-562 leukemia = system: K-562 leukemia
# MALME-3M melanoma = system: MALME-3M melanoma
# MDA-MB-231 breast = system: MDA-MB-231 breast
# RXF 393 renal = system: RXF 393 renal
# SF-268 CNS = system: SF-268 CNS
# SF-295 CNS = system: SF-295 CNS
# SF-539 CNS = system: SF-539 CNS
# UACC-257 melanoma = system: UACC-257 melanoma
# M14 melanoma = system: M14 melanoma
Compound,growth (DU-145 prostate),growth (K-562 leukemia),growth (MALME-3M melanoma),growth (MDA-MB-231 breast),growth (RXF 393 renal),growth (SF-268 CNS),growth (SF-295 CNS),growth (SF-539 CNS),growth (UACC-257 melanoma),growth (M14 melanoma)
Nc1ccc(C2=CC(c3ccc(Cl)cc3)N3C=CSC3=N2)cc1 (stereo not given),-44.6% (active),3.22% (active),-82.8% (active),-14.4% (active),-93.1% (active),-41.9% (active),-0.33% (active),-55.8% (active),-78.1% (active),-71.1% (active)
COc1ccc(-c2cc(=O)n(-c3nc4ccccc4[nH]3)[nH]2)cc1OC,83%,26.5%,67.2%,94.5%,3.51% (active),72.3%,-12.8% (active),71.3%,89.2%,54.5%
N#Cc1c(-c2ccccc2)nc(SCC(=O)N2CCOCC2)[nH]c1=O,112%,89.8%,92.4%,114%,117%,104%,97.1%,97.1%,97%,100%
COC(=O)c1cnc2c(c1)Oc1ccc(Cl)cc1-c1cc(C)nn1-2,79.6%,95.8%,94.8%,35%,89.8%,78.9%,92.3%,46.1%,107%,95.3%
O=S(=O)(O)C1(O)CCCCC1,54.1%,85.3%,86.9%,84.4%,89.4%,104%,82.5%,84%,102%,91.2%
NC(=O)C1CCCN(Cc2c[nH]c3ccccc23)C1 (stereo not given),106%,97.3%,99.7%,99.8%,95.2%,96%,92.7%,92.9%,96.5%,99%
C#C[C@]1(O)CC[C@H]2[C@@H]3CC[C@H]4CC(F)(F)CC[C@]4(C)[C@H]3CC[C@@]21C,61.2%,76.2%,88%,101%,86.4%,92.9%,69.1%,54.6%,78.3%,80.4%
O=NN(CCCl)C(=O)Nc1ccc(NC(=O)N(CCCl)N=O)cc1,111%,92.6%,105%,109%,109%,61.2%,74%,19.7%,85.7%,93.1%
COc1ccc(C2C=C(c3ccc(Cl)c(Cl)c3)N=C3SC(C)=CN32)cc1OC (stereo not given),83.6%,59.5%,87.3%,46.1%,66.4%,63.2%,42.5%,90.7%,79.7%,71%
C=CCn1c(C)nc2cc(Nc3nc(Nc4ccc5nc(C)n(CC=C)c5c4)c4ccccc4n3)ccc21,-96% (active),-27.7% (active),-68.3% (active),-85.8% (active),-97.4% (active),-69.8% (active),-86.6% (active),-95.8% (active),-79.8% (active),-88% (active)
Cc1nc2scc(-c3ccc(Cl)cc3)n2c(=O)c1CCN1CCOCC1,115%,80.6%,100%,78.3%,118%,102%,70.7%,100%,108%,97.8%
CC1(CO)CCCC12OCCO2 (stereo not given),117%,100%,113%,104%,100%,110%,82.3%,96.2%,99.8%,106%
COc1cc(-c2cc(/C=C/C(C)=O)[nH]n2)cc(OC)c1OC,77%,46.6%,67.5%,78.8%,89.4%,82.4%,76%,93.4%,79.9%,84.9%
